# Unmarked numbers belong to inactive results.
# Experiments:
# Assay in all cases: log2 ratio of Biotin-Ahx-Ub-VS probe labelling (fragment/DMSO); higher = less target engagement (more negative = stronger competition), active = hit call of the paper (q ≤ 0.05, log2 ratio ≤ -1)
# Settings in all cases: compound concentration: 200 uM; treatment time: 3 h
# [1] = target: T1, ALG13 (UniProt Q9NP73)
# T1 sequence (whole entry): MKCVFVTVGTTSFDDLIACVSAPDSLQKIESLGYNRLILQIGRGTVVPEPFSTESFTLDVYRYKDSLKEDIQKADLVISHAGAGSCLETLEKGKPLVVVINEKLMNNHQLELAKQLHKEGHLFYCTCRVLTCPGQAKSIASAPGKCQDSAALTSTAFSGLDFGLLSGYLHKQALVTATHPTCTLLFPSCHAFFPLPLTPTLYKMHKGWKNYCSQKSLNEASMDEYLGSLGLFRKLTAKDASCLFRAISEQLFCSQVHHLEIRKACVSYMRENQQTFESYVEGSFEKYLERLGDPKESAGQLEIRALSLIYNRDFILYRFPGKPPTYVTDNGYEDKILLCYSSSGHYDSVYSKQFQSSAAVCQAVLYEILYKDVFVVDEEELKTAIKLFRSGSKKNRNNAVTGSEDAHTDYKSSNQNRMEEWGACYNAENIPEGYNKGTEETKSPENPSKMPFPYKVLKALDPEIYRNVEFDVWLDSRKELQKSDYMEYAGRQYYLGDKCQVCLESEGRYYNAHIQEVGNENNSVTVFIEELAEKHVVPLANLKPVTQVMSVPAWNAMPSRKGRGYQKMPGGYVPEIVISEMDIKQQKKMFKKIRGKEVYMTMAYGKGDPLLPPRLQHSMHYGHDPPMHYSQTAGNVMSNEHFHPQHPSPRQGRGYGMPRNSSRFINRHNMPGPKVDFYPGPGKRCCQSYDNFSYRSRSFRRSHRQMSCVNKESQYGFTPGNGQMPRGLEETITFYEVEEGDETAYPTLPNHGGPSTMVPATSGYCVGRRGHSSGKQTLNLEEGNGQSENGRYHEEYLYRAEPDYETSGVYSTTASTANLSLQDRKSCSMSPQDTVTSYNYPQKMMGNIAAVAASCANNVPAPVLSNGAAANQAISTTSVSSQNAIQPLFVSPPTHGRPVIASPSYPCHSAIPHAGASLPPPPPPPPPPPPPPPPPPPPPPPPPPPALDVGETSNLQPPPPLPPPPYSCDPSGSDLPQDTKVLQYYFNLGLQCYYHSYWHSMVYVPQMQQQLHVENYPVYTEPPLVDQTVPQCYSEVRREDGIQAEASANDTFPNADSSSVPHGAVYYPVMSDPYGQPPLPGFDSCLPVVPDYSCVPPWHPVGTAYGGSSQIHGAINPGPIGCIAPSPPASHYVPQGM
# Outline: (§1)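 Each value is an average log2 ratio of fragment to vehicle, tested by unpaired t-test. The underlying Spectronaut label-free quantities were global-median-normalised, and only proteins with ≥2 unique peptides were included. Triplicate HEK293T lysate samples (495 µg) were exposed to fragment at 200 µM or vehicle for 3 h, then to Biotin-Ahx-Ub-VS at 0.5 µM final for 1 h, before NeutrAvidin enrichment of labelled DUBs, LysC and trypsin digestion, and diaPASEF LC-MS/MS.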
# [2] = target: ATXN3 (UniProt P54252)
# Outline: as §1
# [3] = target: T2, BAP1 (UniProt Q92560)
# T2 sequence (whole entry): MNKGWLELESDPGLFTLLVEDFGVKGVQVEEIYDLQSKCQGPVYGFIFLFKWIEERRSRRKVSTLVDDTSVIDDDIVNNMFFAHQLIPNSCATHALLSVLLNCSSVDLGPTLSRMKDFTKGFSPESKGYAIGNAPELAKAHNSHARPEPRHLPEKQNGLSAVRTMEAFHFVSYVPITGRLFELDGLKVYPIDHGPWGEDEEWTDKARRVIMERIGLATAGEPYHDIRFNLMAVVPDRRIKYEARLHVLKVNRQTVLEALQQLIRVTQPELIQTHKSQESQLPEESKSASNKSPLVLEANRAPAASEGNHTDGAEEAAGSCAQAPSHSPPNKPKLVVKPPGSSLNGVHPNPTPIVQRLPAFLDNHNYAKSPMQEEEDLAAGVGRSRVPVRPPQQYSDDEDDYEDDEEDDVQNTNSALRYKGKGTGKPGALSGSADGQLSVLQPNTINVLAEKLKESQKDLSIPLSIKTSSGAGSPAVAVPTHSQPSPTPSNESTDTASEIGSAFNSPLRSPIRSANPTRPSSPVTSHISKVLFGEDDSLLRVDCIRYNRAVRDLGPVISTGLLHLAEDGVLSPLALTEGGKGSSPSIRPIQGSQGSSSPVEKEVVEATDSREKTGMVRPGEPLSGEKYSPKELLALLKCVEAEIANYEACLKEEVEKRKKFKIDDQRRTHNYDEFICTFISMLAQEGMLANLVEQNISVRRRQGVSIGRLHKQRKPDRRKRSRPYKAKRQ
# Outline: as §1
# [4] = target: EIF3F (UniProt O00303)
# Outline: as §1
# [5] = target: EIF3H (UniProt O15372)
# Outline: as §1
# [6] = target: T3, FAM105A (UniProt Q9NUU6)
# T3 sequence (whole entry): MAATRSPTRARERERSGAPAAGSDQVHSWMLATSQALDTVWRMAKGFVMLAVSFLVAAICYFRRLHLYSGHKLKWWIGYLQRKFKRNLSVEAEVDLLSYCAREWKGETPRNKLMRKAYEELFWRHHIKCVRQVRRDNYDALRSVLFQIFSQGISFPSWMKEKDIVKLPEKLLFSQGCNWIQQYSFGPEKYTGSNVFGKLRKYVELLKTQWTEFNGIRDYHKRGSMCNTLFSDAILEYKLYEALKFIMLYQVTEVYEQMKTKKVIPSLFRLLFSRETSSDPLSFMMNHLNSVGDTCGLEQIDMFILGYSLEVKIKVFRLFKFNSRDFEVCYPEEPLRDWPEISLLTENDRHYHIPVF
# Outline: as §1
# [7] = target: OTUB1 (UniProt Q96FW1)
# Outline: as §1
# [8] = target: T4, OTUD4 (UniProt Q01804)
# T4 sequence (whole entry): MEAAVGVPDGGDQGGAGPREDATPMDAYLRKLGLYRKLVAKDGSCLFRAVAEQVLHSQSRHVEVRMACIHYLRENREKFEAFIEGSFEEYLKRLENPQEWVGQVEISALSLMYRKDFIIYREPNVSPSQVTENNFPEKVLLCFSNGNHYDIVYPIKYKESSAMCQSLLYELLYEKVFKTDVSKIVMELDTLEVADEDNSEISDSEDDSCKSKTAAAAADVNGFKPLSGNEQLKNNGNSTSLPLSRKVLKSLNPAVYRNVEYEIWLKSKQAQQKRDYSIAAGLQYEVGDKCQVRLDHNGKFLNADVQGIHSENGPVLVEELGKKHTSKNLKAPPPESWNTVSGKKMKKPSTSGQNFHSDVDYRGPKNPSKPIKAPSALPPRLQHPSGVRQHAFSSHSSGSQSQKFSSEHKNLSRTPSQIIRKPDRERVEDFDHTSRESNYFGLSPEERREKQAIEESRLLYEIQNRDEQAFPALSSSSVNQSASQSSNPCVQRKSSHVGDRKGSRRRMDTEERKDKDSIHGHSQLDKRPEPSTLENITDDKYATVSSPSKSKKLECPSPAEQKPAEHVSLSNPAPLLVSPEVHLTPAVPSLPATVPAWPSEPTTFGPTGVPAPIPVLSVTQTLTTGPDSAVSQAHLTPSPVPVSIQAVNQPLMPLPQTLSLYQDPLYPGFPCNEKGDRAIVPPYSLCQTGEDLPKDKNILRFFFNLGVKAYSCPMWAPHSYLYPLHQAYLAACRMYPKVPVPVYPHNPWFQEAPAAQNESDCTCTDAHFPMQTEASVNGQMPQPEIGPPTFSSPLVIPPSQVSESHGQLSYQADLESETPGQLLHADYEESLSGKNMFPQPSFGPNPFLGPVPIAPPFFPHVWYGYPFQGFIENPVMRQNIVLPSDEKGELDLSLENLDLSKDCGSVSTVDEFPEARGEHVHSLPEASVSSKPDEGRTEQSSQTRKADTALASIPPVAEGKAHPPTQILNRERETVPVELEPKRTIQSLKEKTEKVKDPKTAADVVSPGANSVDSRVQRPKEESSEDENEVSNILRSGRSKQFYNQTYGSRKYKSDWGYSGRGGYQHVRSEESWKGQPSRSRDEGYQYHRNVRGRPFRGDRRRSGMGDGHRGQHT
# Outline: as §1
# [9] = target: T5, OTUD5 (UniProt Q96G74)
# T5 sequence (whole entry): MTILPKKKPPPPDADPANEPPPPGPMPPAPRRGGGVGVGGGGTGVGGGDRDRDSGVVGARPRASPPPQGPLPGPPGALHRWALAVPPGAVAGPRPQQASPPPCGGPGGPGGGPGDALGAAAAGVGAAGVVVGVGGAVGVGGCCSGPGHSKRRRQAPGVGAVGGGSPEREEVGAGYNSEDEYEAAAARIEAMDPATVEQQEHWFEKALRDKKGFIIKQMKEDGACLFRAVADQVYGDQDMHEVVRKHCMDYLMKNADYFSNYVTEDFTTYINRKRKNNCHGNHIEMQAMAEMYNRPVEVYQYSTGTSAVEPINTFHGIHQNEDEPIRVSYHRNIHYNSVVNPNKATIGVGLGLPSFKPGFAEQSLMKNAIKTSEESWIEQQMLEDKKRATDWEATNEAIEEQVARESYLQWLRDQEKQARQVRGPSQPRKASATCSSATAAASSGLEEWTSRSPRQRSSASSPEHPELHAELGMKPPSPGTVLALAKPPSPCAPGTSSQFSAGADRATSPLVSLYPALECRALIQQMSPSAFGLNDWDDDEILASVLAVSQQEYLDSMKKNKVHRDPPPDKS
# Outline: as §1
# Chain of OTUB1 (Q96FW1 whole entry): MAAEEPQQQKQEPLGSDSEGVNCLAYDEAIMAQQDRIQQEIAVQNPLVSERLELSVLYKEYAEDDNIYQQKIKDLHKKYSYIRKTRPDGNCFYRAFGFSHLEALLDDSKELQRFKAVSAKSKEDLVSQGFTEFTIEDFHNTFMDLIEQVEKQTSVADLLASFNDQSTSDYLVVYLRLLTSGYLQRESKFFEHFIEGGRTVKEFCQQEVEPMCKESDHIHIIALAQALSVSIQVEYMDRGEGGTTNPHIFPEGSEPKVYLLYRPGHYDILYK
# Chain of EIF3H (O15372 whole entry): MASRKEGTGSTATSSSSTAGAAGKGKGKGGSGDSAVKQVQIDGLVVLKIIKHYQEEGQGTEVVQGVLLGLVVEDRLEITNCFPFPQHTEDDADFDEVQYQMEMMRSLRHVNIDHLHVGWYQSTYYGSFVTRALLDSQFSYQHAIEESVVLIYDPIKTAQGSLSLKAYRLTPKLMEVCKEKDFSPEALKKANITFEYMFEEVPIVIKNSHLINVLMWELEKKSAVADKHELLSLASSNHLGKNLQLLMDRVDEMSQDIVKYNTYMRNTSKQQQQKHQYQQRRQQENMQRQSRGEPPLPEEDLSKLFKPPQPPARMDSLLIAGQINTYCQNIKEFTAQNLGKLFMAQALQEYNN
# Chain of ATXN3 (P54252 whole entry): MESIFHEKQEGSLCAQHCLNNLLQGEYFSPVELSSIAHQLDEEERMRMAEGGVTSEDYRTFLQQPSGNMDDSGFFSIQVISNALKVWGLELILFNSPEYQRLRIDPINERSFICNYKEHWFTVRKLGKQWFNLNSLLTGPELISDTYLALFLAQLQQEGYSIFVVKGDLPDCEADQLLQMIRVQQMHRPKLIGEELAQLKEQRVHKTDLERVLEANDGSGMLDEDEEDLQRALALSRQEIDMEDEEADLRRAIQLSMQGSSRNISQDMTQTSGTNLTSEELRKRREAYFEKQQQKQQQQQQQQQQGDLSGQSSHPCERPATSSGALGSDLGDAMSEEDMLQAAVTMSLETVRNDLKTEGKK
# Chain of EIF3F (O00303 whole entry): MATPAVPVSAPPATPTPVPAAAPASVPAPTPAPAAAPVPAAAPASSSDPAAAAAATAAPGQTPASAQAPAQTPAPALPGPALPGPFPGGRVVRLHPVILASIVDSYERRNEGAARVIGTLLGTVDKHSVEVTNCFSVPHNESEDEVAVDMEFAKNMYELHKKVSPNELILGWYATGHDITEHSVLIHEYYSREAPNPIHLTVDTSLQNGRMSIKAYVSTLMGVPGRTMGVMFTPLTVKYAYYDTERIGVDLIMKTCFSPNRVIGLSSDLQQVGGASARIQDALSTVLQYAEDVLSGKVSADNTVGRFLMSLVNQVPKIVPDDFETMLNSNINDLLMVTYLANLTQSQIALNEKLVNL
smiles,measurement,setting,value
CC(NC(=O)CCl)c1cccc(Cl)c1 (centres undefined),log2 ratio of Biotin-Ahx-Ub-VS probe labelling,[1],0.0326
same,log2 ratio of Biotin-Ahx-Ub-VS probe labelling,[2],-0.401
same,log2 ratio of Biotin-Ahx-Ub-VS probe labelling,[3],-3.17 (active)
same,log2 ratio of Biotin-Ahx-Ub-VS probe labelling,[4],0.0315
same,log2 ratio of Biotin-Ahx-Ub-VS probe labelling,[5],0.0634
same,log2 ratio of Biotin-Ahx-Ub-VS probe labelling,[6],-0.0535
same,log2 ratio of Biotin-Ahx-Ub-VS probe labelling,[7],0.0729
same,log2 ratio of Biotin-Ahx-Ub-VS probe labelling,[8],-0.705
same,log2 ratio of Biotin-Ahx-Ub-VS probe labelling,[9],-0.433

# — the supplement of paper PMC11732987, “Enantioselective OTUD7B fragment discovery through chemoproteomics screening and high-throughput optimisation” (Communications Chemistry, 2025)
